Measured values from PubChem BioAssay AID1645857 (Buhrlage Lab, Dana-Farber Cancer Institute and Novartis …, 2021).
In all, about 47,000 compounds went through this assay and about 1,400 (3%) were called active. This excerpt belongs to a sample that is enriched for actives. Values without a mark were called inactive. No stated cut-off is given here; in the data, active means inhibition above about 30%; inactive means the rest.

Each compound was assayed against Ubiquitin carboxyl-terminal hydrolase 28 (Homo sapiens) (UniProt Q96RU2) (assay: inhibitors of human USP28 deubiquitinase (AID 1645857)). Conditions: purified USP28, Ub-rhodamine cleavage fluorescence, 30 min; at 25 µM; active compounds read high.
Sequence of Ubiquitin carboxyl-terminal hydrolase 28 (Homo sapiens) (Q96RU2 whole entry, looked up): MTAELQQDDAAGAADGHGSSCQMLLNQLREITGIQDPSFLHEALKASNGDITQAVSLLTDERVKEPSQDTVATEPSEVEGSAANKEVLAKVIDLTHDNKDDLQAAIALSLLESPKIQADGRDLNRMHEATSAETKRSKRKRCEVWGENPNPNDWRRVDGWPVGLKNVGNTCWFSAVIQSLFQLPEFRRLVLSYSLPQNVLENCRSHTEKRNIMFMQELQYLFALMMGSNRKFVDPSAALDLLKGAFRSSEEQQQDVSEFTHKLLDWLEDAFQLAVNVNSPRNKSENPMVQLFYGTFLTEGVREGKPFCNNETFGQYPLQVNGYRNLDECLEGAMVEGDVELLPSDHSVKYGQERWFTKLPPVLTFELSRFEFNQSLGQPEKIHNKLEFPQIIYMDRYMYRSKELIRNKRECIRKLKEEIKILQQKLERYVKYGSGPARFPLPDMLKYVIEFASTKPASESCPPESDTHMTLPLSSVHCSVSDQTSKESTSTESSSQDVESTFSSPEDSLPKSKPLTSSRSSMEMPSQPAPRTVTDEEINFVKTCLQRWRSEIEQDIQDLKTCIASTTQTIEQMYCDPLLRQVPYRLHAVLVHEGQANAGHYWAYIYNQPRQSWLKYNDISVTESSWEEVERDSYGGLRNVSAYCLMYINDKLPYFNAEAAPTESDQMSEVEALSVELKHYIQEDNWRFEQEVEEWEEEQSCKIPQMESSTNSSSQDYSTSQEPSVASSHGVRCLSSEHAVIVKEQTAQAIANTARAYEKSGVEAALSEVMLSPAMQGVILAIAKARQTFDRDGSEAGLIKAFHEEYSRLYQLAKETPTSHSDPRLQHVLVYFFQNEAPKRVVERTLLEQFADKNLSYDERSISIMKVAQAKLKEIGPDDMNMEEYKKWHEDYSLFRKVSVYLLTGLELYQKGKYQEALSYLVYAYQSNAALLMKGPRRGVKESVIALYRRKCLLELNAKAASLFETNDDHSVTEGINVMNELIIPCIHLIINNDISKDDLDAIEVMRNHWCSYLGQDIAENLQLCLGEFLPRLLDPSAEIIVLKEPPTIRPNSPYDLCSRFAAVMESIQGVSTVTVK

| SMILES | inhibition |
| --- | --- |
| COc1ccc(NC(=O)CC[C@@H]2NC(=O)N([C@@H](C)c3ccccc3)C2=O)cc1 | 8.47% |
| CCOc1ccc(Nc2nc(O)c(CC(=O)Nc3cccc(C)c3)s2)cc1 | 27.4% |
| Cc1cccc(S(=O)(=O)NCCc2cn(C)c3ncccc23)c1 | -5.33% |
| O=C(NCc1ccc2c(c1)OCO2)c1cncc(NS(=O)(=O)c2ccc3c(c2)OCCO3)c1 | 4.62% |
| CC1CCc2c(sc3nc(CC#N)[nH]c(=O)c23)C1 (centres undefined) | -258% |
| O=C(CN1CCC2(CC=CCN(CCc3ccccc3)C2=O)CC1)Nc1ccc(F)cc1 | -25.4% |
| CNc1cccc(C2CN(C(=O)c3cnn4cccnc34)CCO2)n1 (centres undefined) | -3.02% |
| CCCCNC(=O)Cc1csc(COc2ccc(C)cc2)n1 | 2.41% |
| Cc1ccc(C)c(CSC2=NCCN2C(=O)c2ccco2)c1 | 70.4% (active) |
| Cc1cc(=O)[nH]c(C2CN(C(=O)c3cccc4c3OCCO4)CCO2)n1 (centres undefined) | -1.67% |
| CC(C)c1cc(N2CCN(CCc3ccccc3)CC2)n2c(nc3ccccc32)c1C#N | -23.5% |
| CCc1ccccc1NC(=O)N1CCCC1c1ccnn1CC (centres undefined) | 12.8% |
| CCOc1ccc2[nH]c3c(=O)n(Cc4cccnc4)cnc3c2c1 | 13.7% |
| Cn1c(CCNC(=O)c2ccc(C(C)(C)C)cc2)nc2cccnc21 | -229% |
| CCc1cccc(NC(=O)C2CCN(c3ccncc3)CC2)c1 | 22% |
| CN(C)C(=O)CN1CCC2(CC1)CN(Cc1ccccn1)C(=O)CO2 | 8.76% |
| O=C(COc1ccccc1)N1CCc2[nH]nc(-c3ccccc3)c2C1 | 5.14% |
| COc1ccc(CNC(=O)c2cccc3cccnc23)cc1 | 4.72% |
| O=C(Cn1cnc2ccccc21)N1CCCc2ccccc21 | 15.3% |
| Cc1ccccc1NC(=O)Cc1csc2nc(-c3ccc(F)cc3)cn12 | 37.7% (active) |
| O=C(Cc1ccc(F)cc1)Nc1ccccc1Cc1ccccc1 | 11.8% |
| COc1ccccc1C(=O)Nc1cccc(Oc2ccccc2)c1 | 19.6% |
| COc1ccc(NC(=O)c2cc(=O)[nH]c3ccccc23)cc1S(=O)(=O)N1CCOCC1 | -0.445% |

| SMILES | inhibition |
| --- | --- |
| O=C(Cn1cc(C(F)(F)F)ccc1=O)Nc1ccc2c(c1)OCCO2 | 15.1% |
| N#CC1=C(N)Oc2nc[nH]c(=O)c2C1c1cccc(F)c1 (centres undefined) | -2.3% |
| Cc1ccc(NC(=O)Cc2nc(-c3ccccc3)n[nH]2)cc1 | -4.45% |
| O=C(O)c1cc(-c2ccc(-c3ccccc3F)o2)nc2ccc(F)cc12 | -179% |
| CCOc1ccccc1NC(=O)Nc1cc(-c2nc3ccccc3o2)ccc1OC | 30.8% (active) |
| COc1cc(NC(=O)c2noc3c2CCc2sccc2-3)cc(OC)c1 | 43.6% (active) |
| O=S(=O)(c1ccc(Cl)cc1)N1CCc2nc[nH]c2C1 | -11.8% |
| O=C(N[C@H]1C[C@@H]2C[C@H]1N(C(=O)c1ccc3c(c1)OCO3)C2)c1ccccc1 | -126% |
| CC1CCN(S(=O)(=O)N2CCCC(C(=O)Nc3ccccc3Cl)C2)CC1 (centres undefined) | -2.94% |
| CCN(C(=O)CSc1nnc(-c2ccoc2C)o1)c1ccccc1 | 6.53% |
| Cc1ccc(NC(=O)C2CCN(S(=O)(=O)c3cnc[nH]3)CC2)cc1Cl | 39% (active) |
| COc1cc(OC)cc(C(=O)Nc2ccc(S(=O)(=O)Nc3cc(C)on3)cc2)c1 | 12.8% |
| CCOc1ccccc1OC(=O)c1cc(-c2cc(OC)c(OC)c(OC)c2)nc2ccccc12 | -10% |
| O=C(NCc1ccccc1)c1noc2c1CCc1sccc1-2 | 0.0745% |
| CCOc1ccccc1C1c2[nH]c3ccccc3c2C[C@H]2C(=O)N(CCCc3ccccc3)CC(=O)N12 (some centres undefined) | -32.1% |
| Cc1ccc(C)c(NC(=O)c2cn(C)cc3c(=O)n(-c4ccccc4)nc2-3)c1 | 2.87% |
| O=C(NC1CCCC1)c1ccccc1N1C(=O)[C@@H]2Cc3c([nH]c4ccccc34)C(c3ccc(F)cc3)N2C1=O (some centres undefined) | -2.2% |
| CC1CCc2c(cnc3c(C(=O)NCc4cccnc4)cnn23)C1 (centres undefined) | -1.11% |
| Cc1ccc(N2CCCS2(=O)=O)cc1NC(=O)Cc1ccc(Cl)cc1 | 33.1% (active) |
| O=C(c1cccnc1)N1CCN(c2cc(-c3ccccc3)[nH]n2)CC1 | 4.54% |
| COc1ccc(CC(=O)Nc2ccc3c(c2)CN(C(=O)c2ccco2)CC3)cc1 | 23.1% |
| Clc1ccc(C2NC3=NCN(Cc4ccco4)CN3c3nc4ccccc4n32)cc1 (centres undefined) | 32.7% (active) |
| O=C(c1cc2c(=O)n3ccccc3nc2n1Cc1ccccc1)N1CCN(c2ccccc2)CC1 | -0.309% |

| SMILES | inhibition |
| --- | --- |
| COc1cccc(N2C(=O)c3cccnc3C2Nc2ccc(C)c(C)c2)c1 (centres undefined) | -14.4% |
| O=C(Cn1cnc2c(sc3ccccc32)c1=O)Nc1ccc2c(c1)OCCO2 | 38.1% (active) |
| CC(C)NC(=O)c1csc(-c2ccc(N3CCCC3)nc2)n1 | -10% |
| O=C(NCc1noc(-c2ccccc2)n1)C1CCCC1 | -13.9% |
| Cc1ccccc1Nc1nc(N)nc(CSc2ccccc2)n1 | -0.136% |
| O=C(Cn1cccc(-c2nc(-c3ccccc3)no2)c1=O)Nc1ccccc1F | 6.71% |
| N#Cc1ccc(C(=O)N2CCC(c3nc(-c4ccccc4)no3)CC2)cc1 | 3.9% |
| Cn1ccc(NC(=O)CN2[C@H](Cc3ccccc3)C[C@]3(C)NC(=O)CCC[C@H]23)n1 | -3.27% |
| Cn1c(SCc2ccc(Cl)cc2)nnc1-c1ccc2c(c1)OCCO2 | 41% (active) |
| c1ccc(-c2ccc(NCc3ccc4c(c3)OCO4)nn2)cc1 | 61.2% (active) |
| CCN1CCC2(CC1)OC(=O)C(C)=C2C(=O)NCc1ccccc1OC | -9.74% |
| Cc1cccc(NC(=O)c2cnn3c2NC2=C(C(=O)CCC2)C3c2ccccc2)c1 (centres undefined) | -27.3% |
| Cc1ccc(NC(=O)NCc2nnnn2-c2ccccc2)cc1C | 5.32% |
| COc1ccccc1CNC(=O)c1c(O)c2cccnc2n(-c2ccccc2)c1=O | -16.9% |
| CN1CCN(c2ncc3c(=O)n(CC4CCCO4)ccc3n2)CC1 (centres undefined) | -10.1% |
| O=C(Nc1cccc(S(=O)(=O)N2CCCCCC2)c1)c1ccc(N2CCOCC2)c([N+](=O)[O-])c1 | 35.6% (active) |
| CCCc1cc(=O)[nH]c(N2CCN(c3ccc(Cl)cc3)CC2)n1 | 0.253% |
| COc1ccc(C(=O)N2CCc3cc4ccccc4nc32)cc1OC | -5.16% |
| CCOc1ccccc1-c1nc(-c2nnn(Cc3ccccc3)c2C)no1 | 41.4% (active) |
| CC(=O)c1ccc(Cc2ncc(C(F)(F)F)cc2Cl)s1 | 61% (active) |
| CC(=O)C[n+]1cc(-c2ccc(C)cc2)n2c1CCC2 | -0.406% |
| CC1CCc2c(sc3ncnc(OCc4cccc([N+](=O)[O-])c4)c23)C1 (centres undefined) | 94.8% (active) |
| COc1cccc(C(=O)N2CCCC2c2nc(-c3ccccc3)no2)c1 (centres undefined) | 1.43% |

| SMILES | inhibition |
| --- | --- |
| C#CCOc1ccc(CN2CCc3nc(-c4cccnc4)[nH]c(=O)c3C2)cc1OC | -1.43% |
| O=C(NCC(c1cccnc1)N1CCc2ccccc2C1)c1cccc(F)c1 (centres undefined) | -8.37% |
| O=C(/C=C/c1ccc(Cl)cc1)Nc1ccc2c(c1)OCCO2 | 35.4% (active) |
| COc1ccc(S(=O)(=O)c2cnc3cc(OC)c(OC)cc3c2N2CCOCC2)cc1 | 3.3% |
| CCOc1ccc2nc3sc(C(=O)N4CCCC4)c(N)c3cc2c1 | -2.52% |
| Cn1nc(C2CCN(Cc3ccc4c(c3)CC(C)(C)O4)CC2)c2nccnc21 | -6.5% |
| Cc1cc(C(F)(F)F)n2nc(C3CCN(C(=O)c4cc5ccccc5s4)C3)cc2n1 (centres undefined) | 17.6% |
| CC(C)C(=O)Nc1nc2ccc(CCC(=O)Nc3ccc(F)cc3)cc2s1 | -0.104% |
| C#CCOc1ccc2ccccc2c1CN1CCc2ccccc2C1 | 39.7% (active) |
| O=C1C(O)=C(c2ccc(O)c(O)c2)C(=O)C(O)=C1c1ccccc1 | 66.9% (active) |
| COC(=O)c1ccc(C(=O)NCC2(O)CCc3ccccc32)cc1 (centres undefined) | 6.5% |
| O=C(Cc1cccc2ccccc12)Nc1nc2ccc(F)cc2s1 | 55.7% (active) |
| COc1ccccc1CNC(=O)c1nc(N2CCSCC2)c2cn(C)nc2n1 | 32.8% (active) |
| CS(=O)(=O)N1CCC2(CC1)CN(C(=O)c1ccc3[nH]ccc3c1)Cc1ccccc1O2 | 7.47% |
| O=C(COc1ccc2ccccc2c1)NCc1nnnn1-c1ccc(Cl)cc1 | 30.4% (active) |
| Cc1cc(C)c(-c2nnc(NC(=O)c3ccc(-c4ccccc4)cc3)s2)c(C)c1 | -5.98% |
| COc1cc(-c2nnc(SCC(=O)Nc3ccc(Br)cc3)n2CCc2ccccc2)cc(OC)c1OC | -5.36% |
| CC(=O)N1CCc2cc(S(=O)(=O)NCC(=O)NCc3ccc4c(c3)OCO4)ccc21 | -1.7% |
| Cc1nc2ccccc2c(=O)n1CC(=O)N1CCCc2ccccc21 | 6.83% |
| COc1ccc(OC)c(-n2c(CNC(=O)c3ccco3)nnc2SCC(=O)N2CCc3ccccc32)c1 | 0.00951% |
